# From PubChem BioAssay
# HP1b binding inh – inhibitors of HP1-beta chromodomain binding to methylated histone tails | hit rate 0.56% among 390,000 | P83916 | Potency, µM (top dose mostly 114 µM), usual class: inhibitors | AlphaScreen HP1-beta / biotin-H3K9me3 peptide binding; note: nearly all actives have a fitted effect of over 70% in size
# Target sequence (P83916 whole entry, looked up): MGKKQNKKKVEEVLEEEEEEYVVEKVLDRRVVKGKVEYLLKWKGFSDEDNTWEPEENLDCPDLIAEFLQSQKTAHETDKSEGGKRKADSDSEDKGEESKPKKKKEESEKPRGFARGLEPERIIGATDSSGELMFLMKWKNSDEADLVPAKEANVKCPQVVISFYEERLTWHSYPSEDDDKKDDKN
#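 HP1-beta protein (50 nM final) preincubated 30 min at room temperature with biotinylated H3(1-18)K9me3 peptide (50 nM) in PBS pH 7.4, 0.01% Tween-20, then compound added for 30 min. AlphaScreen streptavidin donor/nickel chelate acceptor beads (10 ug/mL final), 30 min dark, luminescence read.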
# G9a block – G9a (human) methyltransferase inhibition. Q96KQ7. G9a H3K9 monomethylation, AlphaScreen, 2 h. Potency, µM (doses to about 102 µM), actives largely listed as inhibitors. hit rate 8.8% among 350,000; note: nearly all actives have a fitted effect of over 75% in size
# Target sequence (Q96KQ7 913-1193 limits assumed): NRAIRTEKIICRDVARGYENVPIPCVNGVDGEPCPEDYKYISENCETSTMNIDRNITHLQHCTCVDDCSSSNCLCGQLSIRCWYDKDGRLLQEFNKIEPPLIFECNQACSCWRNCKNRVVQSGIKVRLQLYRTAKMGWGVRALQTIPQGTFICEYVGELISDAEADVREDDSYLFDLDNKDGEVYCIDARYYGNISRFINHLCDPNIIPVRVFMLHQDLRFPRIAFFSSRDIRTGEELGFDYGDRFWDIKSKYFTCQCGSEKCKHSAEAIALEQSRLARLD
#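 Quantitative HTS format: methyltransferase activity on a biotin-tagged H3K9 peptide is measured by AlphaScreen, using a rabbit anti-monomethyl-H3K9 antibody with streptavidin donor and anti-IgG acceptor beads. Final levels are 20 nM enzyme, 500 nM peptide, 20 uM SAM; 2 h RT.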
# L3MBTL1 inh – inhibitors of human L3MBTL1; Q9Y468; AlphaScreen L3MBTL1–H3K9me1 peptide binding; Potency, µM (doses to about 57.1 µM), usual class: inhibitors; hit rate 0.66% among 230,000; note: nearly all actives have a fitted effect of over 60% in size
#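 AlphaScreen proximity signal between nickel-chelate acceptor and streptavidin donor beads (final 10 ug/mL) reports binding of 50 nM L3MBTL1 to 75 nM biotin-H3 K9me1 peptide; complex incubated with compounds 30 min at room temperature; cefsulodin titration as control.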
# Sfp inh – Sfp phosphopantetheinyl transferase inhibition; Biochemical Sfp PPTase activity, qHTS; Potency, µM, usual class: inhibitors; hit rate 3.5% among 310,000; AID 1490;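 note: the enzyme is Sfp with the accession as filed and its product quenches rhodamine fluorescence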
#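 Compounds were incubated with enzyme (final 15 nM) for 15 min at room temperature before substrate addition started the reaction. Fluorescence at 525 nm excitation, 598 nm emission was recorded immediately and after 30 minutes.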
# JMJD2A Tudor – JMJD2A Tudor domain (human) inhibition; AID 504339; hit rate 4.4% among 390,000; AlphaScreen JMJD2A-Tudor / H3K4me3 peptide binding; O75164; Potency, µM (series often up to 114 µM), actives largely listed as inhibitors; note: nearly all actives have a fitted effect of over 50% in size
# BAZ2B inh – BAZ2B (human) inhibition | Q9UIF8 | AlphaScreen BAZ2B-H3K14Ac peptide displacement | Potency, µM (top dose mostly 114 µM), usual class: inhibitors | hit rate 4.4% among 360,000 | AID 504333; note: nearly all actives have a fitted effect of over 60% in size
#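 BAZ2B (50 nM) with biotin-H3(5-23)K14Ac peptide (50 nM) in PBS pH 7.4, 0.01% Tween-20, preformed 30 min, then compound 30 min at room temperature; top concentration 110uM. AlphaScreen streptavidin donor/nickel chelate acceptor beads (10 ug/mL final), 20 min dark, signal read.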
# A number is an active result; - = inactive; ? = inconclusive; . = not tested or not shown; ! = not active in a repeat; [ ] = another dose, or the depositor's remark. Shown are actives, neighbours in structure and some others; about 12% of the full set was active somewhere. Calls come from the whole dose curve; as a rule, active = well fitted curve in the direction sought with a large enough effect; inconclusive = small, poorly fitted or top-dose-only effect, or another doubt; inactive = no such curve, though single readings can be large; an effect the other way counts as inactive or inconclusive.
SMILES,HP1b binding inh,G9a block,L3MBTL1 inh,Sfp inh,JMJD2A Tudor,BAZ2B inh
N#Cc1c(/N=C/c2ccc(Br)s2)sc2c1CCC2,-,?,-,-,-,-
O=C(O)c1cccc(CN2C(=O)S/C(=C/c3ccccc3[N+](=O)[O-])C2=O)c1,-,?,-,-,-,-
CCC1(C)Cc2c(sc3[nH]c(=S)[nH]c(=S)c23)CO1 (stereo unspecified),-,-[2.33 µM],.,-,-,-
C/C(=N/NS(=O)(=O)c1ccc(C)cc1)[C@H]1C[C@@H]1c1ccccc1,-,12.6µM,-,-,-,-
COc1ccc(/C=N/Nc2nnc(Cc3ccc(OC)c(OC)c3)c(=O)[nH]2)cc1OC,-,-,-,50µM,?,?
O=C(NCc1nc2ccccc2[nH]1)C1=C[C@H](c2coc3ccccc3c2=O)C[C@H](OCCCCO)O1,-,.,.,.,-,.
CC(C)CCNC(=O)c1onc(CSc2ccccn2)c1C(=O)NCCC(C)C,-,.,.,.,35µM,.
COC(=O)c1ccc(C2/C(=C(/O)c3ccc4c(c3)CC(C)O4)C(=O)C(=O)N2Cc2ccncc2)cc1 (stereo unspecified),-,45µM,.,-,-,?
Cc1nn(-c2ccc(N3CCOCC3)nn2)c(C)c1CCC(=O)NCc1ccc(F)cc1,-,-,.,-,-,?
O=C(NCc1ccc(F)cc1)C(=O)NCC1OCCN1S(=O)(=O)c1cccs1 (stereo unspecified),-,-,-,-,-,-
OC(c1nc2ccccc2[nH]1)C(O)c1nc2ccccc2[nH]1 (stereo unspecified),-,-[0.501 µM],-[2.29 µM],-,-,-
Nc1ccccc1C(=O)NNc1c2ccccc2nc2ccccc12,18µM,18µM,?,-,32µM,28µM
NC1CCN(c2nc3c(cc2F)c(=O)c(C(=O)O)cn3-c2ccc(F)cc2F)C1 (stereo unspecified),-,-[12.7 µM],.,-,50µM,.
CCN(CCCC(=O)c1ccc(F)cc1)CCc1ccccc1,-,.,-,-,-,-
CC1=C(C(=O)O)N2C(=O)C(NC(=O)c3ccc(F)cc3)C2SC1 (stereo unspecified),-,0.891µM,-,.,?,-
COc1ccc(Nc2ccc3cc(S(=O)(=O)N4CCCC4)ccc3n2)cc1Cl,-,-,.,.,-,-
COC(=O)CC1Oc2ccccc2-n2cc(-c3ccc(Cl)cc3)nc21 (stereo unspecified),-,-,.,.,-,-
Clc1cccc(CN2CCSCC2)c1,?,-[0.501 µM],-[2.29 µM],-,22.4µM,?
COc1ccc(Cc2nnc(NN)[nH]c2=O)cc1OC,-,-,.,45µM,2.5µM,4µM
CC(C)(C)OC(=O)C[C@H]1C/C=C\C[C@@H](CC(=O)N(CCO)Cc2ccccc2)C(=O)N[C@@H](Cc2ccccc2)COC1=O,-,.,-,.,-,.
COC1=C(OC)C(=O)C(CCCCCCCCCCO)=C(C)C1=O,.,?,.,-,.,50µM
Cc1cc(C)c(C)c(OCCNCc2ccccc2)c1,-,11.2µM,-,-,3.55µM,20µM
COc1ccc(N=Nc2n(C)c3ccccc3[n+]2C)cc1,.,.,-,50.1µM,.,39.8µM
COc1ccccc1CN1CCNC(=O)C1CC(=O)NCCCN1CCCC1=O (stereo unspecified),-,71µM,.,-,-,-
Cc1ccc(/C=N/Nc2cc(C)nc(NCc3ccccc3)n2)cc1,-,31.6µM,-,15.8µM,?,?
SMILES,HP1b binding inh,G9a block,L3MBTL1 inh,Sfp inh,JMJD2A Tudor,BAZ2B inh
CCN(CC)CCN1C(=O)C(=O)/C(=C(/O)c2ccc(F)cc2)C1c1cccnc1 (stereo unspecified),-,25.1µM,-,-,-,-
COc1cc(C2c3sc(=O)[nH]c3SC3C(=O)N(c4ccc(C)cc4)C(=O)C32)ccc1O (stereo unspecified),-,?,-,?,-,?
COC(=O)/C=C1\N/C(=N\c2nc(C)cc(C)n2)N(c2ccc(Cl)cc2)C1=O,-,.,-,-,20µM,-
COc1ccc2oc(=O)c(C(=O)Nc3ccccc3C)cc2c1,-,-[0.501 µM],-[2.29 µM],?,-,50.1µM
O=C(CN1CCN(C(=O)c2cccc(S(=O)(=O)N3CCCC3)c2)CC1)Nc1ccc(F)cc1,-,?,-,.,-,-
Cc1cnc(CNc2nc(-c3ccccc3C)nc3ccccc23)cn1,.,-[0.501 µM],.,-,.,.
COC(=O)[C@H](CC(C)C)NC(=O)Nc1ccccc1F,-,-,.,-,-,-
O=C(O)COc1ccccc1C(Nc1cccnc1)c1cc(Cl)c2cccnc2c1O (stereo unspecified),?,2.8µM,.,22µM,22µM,20µM
Cc1ccc(-c2n[nH]c(=S)n2/N=C/c2c(C)[nH]n(-c3ccccc3)c2=O)cc1,-,1.3µM,.,50µM,?,.
CCCCc1ccc(NC(=S)NCc2cccc(OC)c2)cc1,-,-,-,-,-,-
CN1C[C@@H]2[C@@H]3C(=O)N(Cc4ccccc4)C(=O)[C@@H]3[C@](C)(C1=O)N2C(=O)c1ccccc1,-,.,.,.,-,.
Clc1ccccc1-c1nnc(SCc2nc(-c3ccccc3)no2)n1-c1ccccc1,-,-,.,.,-,-
C=CCN1C(c2ccc(Br)cc2)=CS/C1=C(\C#N)c1nnc(N2CCOCC2)n1-c1ccccc1,-,.,.,.,?,.
COc1ccc(CCNCC(=O)Nc2ccc(OC(F)F)cc2)cc1,-,-,.,-,-,-
COc1ccc2c(c1[N+](=O)[O-])CCC/C2=N/OC(=O)c1ccccc1SC,-,44.7µM,-,-,-,?
Cc1ccc(Nc2c(-c3cc(Br)ccc3F)nc3cc(C)ccn23)cc1,?,?,.,.,-,?
COc1ccccc1NC(=S)N(Cc1ccco1)Cc1cc2ccc(C)c(C)c2[nH]c1=O,-,-,-,50µM,-,-
Cc1ccc(/C=N/NC(=S)N2CCOCC2)cc1,-,28µM,?,-,-,?
Cc1cc(C)n(-c2ccc([N+](=O)[O-])cc2-c2nn[nH]n2)n1,-,?,.,79µM,-,?
COc1ccc(Oc2cc(Cl)nc(N)n2)cc1,-,50µM,-,-,-,-
COc1ccc(C(=O)Oc2cc(-c3ccc4c(c3)OCO4)cc(=O)c3c(C)oc(C)c23)cc1,-,?,.,.,-,-
COc1cccc(C2C(C(=O)c3cccs3)=C(O)C(=O)N2CCN(C)C)c1OC (stereo unspecified),-,-,-,-,?,-
C(=N/N1CCN(c2ccccc2)CC1)/c1ccncc1,-,?,-,-,?,-
O=C(NCCNC1CCC(c2ccccc2)CC1)c1ccc(F)cc1 (stereo unspecified),?,?,-,-,5.62µM,25.1µM
CCOc1ccccc1CNC(=O)CN1C(=O)C2CCCCN2c2ccc(C(=O)N(C)C)cc21 (stereo unspecified),-,-,.,.,-,-
O=C(COC(=O)c1ccc(Cl)cc1O)NC(=O)C1CCCCC1,-,50µM,-,-,-,-
CS(=O)(=O)N1CCN(c2ccc([N+](=O)[O-])c(NCc3ccccc3)c2)CC1,-,-[12.7 µM],-,-,-,-
